The results in this text go back to PubChem BioAssay (NCATS).

Results filed as inconclusive are left out. Some of the results follow. Where a call stands in place of a potency, no number is given. Activity calls are given as the source filed them. The call rests on the fitted dose curve; in most records, active means well fitted curve in the direction sought with a large enough effect; inconclusive means small, poorly fitted or top-dose-only effect, or another doubt; inactive means no such curve, though single readings can be large; an effect the other way counts as inactive or inconclusive.

Chain of Cytochrome P450 3A4 (Homo sapiens) (P08684 whole entry, looked up): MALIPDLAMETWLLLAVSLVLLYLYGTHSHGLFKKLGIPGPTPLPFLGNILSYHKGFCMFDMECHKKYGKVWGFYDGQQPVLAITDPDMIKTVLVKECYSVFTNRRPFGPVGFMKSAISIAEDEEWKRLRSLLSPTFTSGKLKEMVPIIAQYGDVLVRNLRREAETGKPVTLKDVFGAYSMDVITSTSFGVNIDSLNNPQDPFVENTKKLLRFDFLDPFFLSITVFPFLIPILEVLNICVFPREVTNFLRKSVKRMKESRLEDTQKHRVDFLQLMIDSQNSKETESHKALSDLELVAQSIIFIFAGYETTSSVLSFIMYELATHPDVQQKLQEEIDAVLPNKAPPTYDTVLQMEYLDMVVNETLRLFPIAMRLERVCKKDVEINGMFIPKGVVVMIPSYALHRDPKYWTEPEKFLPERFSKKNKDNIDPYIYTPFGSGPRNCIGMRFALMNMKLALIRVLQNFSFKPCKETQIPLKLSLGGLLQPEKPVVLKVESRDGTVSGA

The first assay has as its target Cytochrome P450 3A4 (Homo sapiens) (UniProt P08684). The experiment in a line: qHTS Assay for Inhibitors and Substrates of Cytochrome P450 3A4 (AID 884). Further: nearly all actives have a fitted effect of over 50% in size. Further: potency means the concentration at half of the fitted maximal effect. As to conditions: recombinant CYP3A4, Luciferin-PPXE luminescence; series mostly up to 57.1 µM. A digest of the protocol:
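20 nM human CYP3A4 with 25 uM Luciferin-PPXE (at KM) in 200 mM KPO4, preincubated 10 min with compound; NADPH regeneration started a 60 min RT reaction. Luciferin detected by luminescence, normalized to 57 uM ketoconazole as full inhibition.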
As to `COc1ccc2cc1Oc1ccc(cc1)C[C@H]1c3cc(c(OC)cc3CCN1C)Oc1c(OC)c(OC)cc3c1[C@@H](C2)N(C)CC3`, the Potency result is “inactive”. Take `COc1ccccc1-c1nc(NCc2ccccc2)c2ccccc2n1`: the Potency was 3.98 µM (active). Still for that read-out and setting: with `CNc1ncncc1-c1ccc(C(=O)N(C)C)cc1` the figure was 5.01 µM (active).

The next assay has the same target. The experiment in a line: qHTS Assay for Activators of Cytochrome P450 3A4 (AID 885). Further: nearly all actives have a fitted effect of over 65% in size. As to conditions: recombinant CYP3A4, Luciferin-PPXE luminescence, 60 min; series mostly up to 11.4 µM. A digest of the protocol: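 Quantitative HTS format: compounds preincubated with 20nM human CYP3A4 and Luciferin-PPXE substrate at KM, reaction started by NADPH regeneration, stopped after 60 min, luciferase luminescence read 20 min later.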
(In qHTS, concentration-response curves come from the screen itself.)
As to `CN(C)c1ccc(-c2cc(NCc3ccccc3)ncn2)cc1`, the Potency result is “inactive”. For `COc1ccccc1-c1nc(NCc2ccccc2)c2ccccc2n1`, the Potency result is “inactive”. Same read-out and setting: next, `CNc1ncncc1-c1ccc(C(=O)N(C)C)cc1`: “inactive”.

System in the next assay: not listed separately
The experiment in a line: Confirmation and Secondary Assay for Modulators of Hemoglobin Beta Chain Splicing at IVS2 654 locus (AID 910).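 Further: per-well total GFP intensity by laser scanning cytometry after 2-day treatment.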 As to conditions: HeLa EGFP-654 splicing reporter, GFP fluorescence, 48 h; series mostly up to 38.3 µM. Put shortly: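 HeLa cells stably carrying EGFP interrupted by mutant beta-globin IVS2-654 intron (CMV-driven) were treated with compound for 2 days at 37C; corrected splicing was scored as total peak GFP intensity per well (488 nm excitation, 500-520 nm emission).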
As for `CN(C)c1ccc(-c2cc(NCc3ccccc3)ncn2)cc1`, the call was inactive. As to `COc1ccccc1-c1nc(NCc2ccccc2)c2ccccc2n1`, the compound was classed as inactive. The same measure, in the same setting: next, `CN(C)Cc1ccccc1-c1ccc2ncnc(NC3CCNCC3)c2c1`: “inactive”; `CNc1ncncc1-c1ccc(C(=O)N(C)C)cc1`: “inactive”.

System in the next assay: not listed separately
The assay can be described thus: Confirmation and Secondary Assay for Modulators of Hemoglobin Beta Chain Splicing at IVS2 705 locus (AID 930).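 Further: HeLa cells stably expressing the EGFP-705 splicing reporter; GFP fluorescence per well restored by corrected splicing of the IVS2-705 intron in EGFP.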 As to conditions: HeLa EGFP-705 splicing reporter, GFP fluorescence, 48 h; series mostly up to 38.3 µM. A digest of the protocol:
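Splice-correction reporter: EGFP cDNA split by beta-globin intron 2 bearing the 705 mutation, stably in HeLa. Compound incubation 2 days, 37C; fluorescent objects 5-250 µm summed per well.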
`CN(C)c1ccc(-c2cc(NCc3ccccc3)ncn2)cc1`: the compound was called inactive.

Take `COc1ccccc1-c1nc(NCc2ccccc2)c2ccccc2n1`: the compound was called inactive.

Turning to `CN(C)Cc1ccccc1-c1ccc2ncnc(NC3CCNCC3)c2c1`, the compound was classed as inactive. Consider `CNc1ncncc1-c1ccc(C(=O)N(C)C)cc1`, for which the outcome was inactive.

Another assay deals with Fructose-bisphosphate aldolase A (Oryctolagus cuniculus) (UniProt P00883). The experiment in a line: qHTS Assay for Inhibitors of Fructose-1,6-bisphosphate Aldolase from Giardia Lamblia: Rabbit FBPA Selectivity (AID 2794). Further: nearly all actives have a fitted effect of over 60% in size. As to conditions: Rabbit muscle FBPA enzyme inhibition, selectivity counter-screen; series mostly up to 57.5 µM. A digest of the protocol: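 Titrations up to 57.5 uM (final) were pin-transferred onto the coupling enzyme mix and held 10 min at room temperature. Substrate with the coupled detection system and AmpLite Red followed, and after 20 min fluorescence was measured.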
Chain of Fructose-bisphosphate aldolase A (Oryctolagus cuniculus) (P00883 whole entry, looked up): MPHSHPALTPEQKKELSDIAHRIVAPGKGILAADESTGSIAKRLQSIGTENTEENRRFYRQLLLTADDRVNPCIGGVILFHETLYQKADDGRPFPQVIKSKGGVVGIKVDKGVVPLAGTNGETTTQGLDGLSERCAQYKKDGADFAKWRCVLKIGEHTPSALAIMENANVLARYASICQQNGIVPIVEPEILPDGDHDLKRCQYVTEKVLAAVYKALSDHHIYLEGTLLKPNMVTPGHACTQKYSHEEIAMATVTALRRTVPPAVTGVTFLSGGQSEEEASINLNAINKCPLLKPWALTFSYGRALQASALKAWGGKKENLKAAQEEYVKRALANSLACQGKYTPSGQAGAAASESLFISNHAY
For the compound `Cc1cc(C)c2c(=O)[nH]c(SCC(=O)Nc3ccc(Br)cc3)nc2n1`, the call was inactive. The same measure, in the same setting: with `COc1ccc(C(=O)NC(=S)N2CCCCC2c2cccnc2)cc1OC` (stereo not given) the entry was “inactive”; with `CC(=O)NC1CCN(CC(=O)Nc2nccs2)CC1`, “inactive”; with `Cc1cccc(-c2nnc(SCC(=O)O)n2Cc2ccccc2)c1`, “inactive”. For `Oc1[nH]c2ccc(Br)cc2c1N=Nc1nn[nH]n1`, the compound was called inactive. Same read-out and setting: next, `C=C(C)CNC(=S)N/N=C/c1ccccc1OCC(=O)O`: “inactive”. In the case of `CCN(CC(=O)Nc1ccc(S(=O)(=O)N2CCCC2)cc1)CC(=O)Nc1cccc(OC)c1`, the outcome was inactive.

System in another assay: not listed separately
The assay can be described thus: qHTS Assay for Inhibitors of Fructose-1,6-bisphosphate Aldolase from Giardia Lamblia: Coupling assay counterscreen confirmation (AID 2795). Further: nearly all actives have a fitted effect of over 55% in size. Conditions: GAPDH coupling enzyme counterscreen, biochemical; series mostly up to 57.5 µM. A digest of the protocol:
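GAPDH-coupled counterassay lacking aldolase; compound range up to 57.5 uM final; 10 + 20 min RT incubations; AmpLite Red fluorescence, 525/598 nm.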
As for `Cc1cnc(NC(=O)c2ccccn2)s1`, the compound was classed as inactive.

Turning to `O=C(N/N=C/c1ccccn1)c1cccnc1`, the result was inactive. Still for that read-out and setting: next, `C/C(=N\NC(N)=S)c1cccnc1`: “inactive”; `COCCN(C(=S)Nc1ccccc1OC)C1CCN(C(C)C)CC1`: “inactive”; `O=C(CN1C(=O)COc2ccccc21)Nc1ccc(F)cc1`: “inactive”.

As for `C=CCNC(=S)/N=c1/ccccn1Cc1ccccc1`, the compound was classed as inactive. Take `CC(=O)NC1CCN(CC(=O)Nc2nccs2)CC1`: the call was inactive. Still for that read-out and setting: next, `Cc1nc(N2CCOCC2)sc1C(=O)NN`: “inactive”. Turning to `Cc1cccc(-c2nnc(SCC(=O)O)n2Cc2ccccc2)c1`, the compound was called inactive.
